KB-V1 MDR tox = kills drug-selected multidrug resistant KB-V1 cells; KB-V1 MDR cells viability, CellTiter-Glo, 72 h; Potency, µM (titrated, usually from 46.1 µM), actives largely listed as cytotoxic; 400,000 compounds, 3.4% hits; AID 1347076; note: % is set by controls: 0 for no effect and ±100 for the full control effect; nearly all actives have a fitted effect of over 60% in size
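KB-V1, DMEM (no phenol red) + 10% FBS; cpd pin-transferred, titration series; 72 h, 37 degrees C; CellTiter-Glo, luminescence. Data normalized, curve-fit.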
RGS4 inh = inhibitors of human regulator of G protein signaling 4 | Potency, µM (series often up to 114 µM), for inactives: top-dose activity change, negative = inhibition, most hits filed as inhibitors | 390,000 compounds, 0.039% hits | P49798 | Transcreener GDP fluorescence polarization, RGS4-accelerated GTP hydrolysis | AID 504845; note: % is set by controls: 0 for no effect and ±100 for the full control effect; nearly all actives have a fitted effect of over 75% in size
Target sequence (P49798 whole entry, looked up): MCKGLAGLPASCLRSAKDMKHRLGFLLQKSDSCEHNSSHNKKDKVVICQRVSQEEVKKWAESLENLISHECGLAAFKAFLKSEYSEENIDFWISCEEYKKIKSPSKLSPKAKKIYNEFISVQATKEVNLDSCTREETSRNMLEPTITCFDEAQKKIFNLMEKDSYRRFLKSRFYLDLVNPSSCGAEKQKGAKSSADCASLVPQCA
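MLSMR compounds (23 nl, pin-transferred) preincubated 10 min at room temperature with a 500nM (2x) first reagent, then RGS4 at 900nM (2x) plus Transcreener GDP mix added; fluorescence polarization (620/688 nm) read before and after 90 min at 30 °C.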
MCF10A rerep = induces DNA re-replication in MCF 10a normal breast cells. MCF 10A DNA re-replication, Hoechst nuclear intensity, 48 h. Potency, µM (titrated, usually from 46.1 µM), for the others: top-dose activity, positive = re-replication, hits mostly activators. 350,000 compounds, 2.9% hits; note: % of control where 0% means no effect; nearly all actives have a fitted effect of over 50% in size
KB-3-1 cytotox = kills parental KB-3-1 adenocarcinoma cells. KB-3-1 viability, CellTiter-Glo ATP luminescence, 72 h. Potency, µM (titrated, usually from 46.1 µM), usual class: cytotoxic. 400,000 compounds, 1.4% hits; note: % is set by controls: 0 for no effect and ±100 for the full control effect; nearly all actives have a fitted effect of over 60% in size
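Screening of KB-3-1 cells (DMEM, 10% FBS, phenol-red free) ran from lowest to highest compound concentration; after 72 h at 37 °C viability was read luminescently and curves fitted.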
SW480 rerep = inducers of DNA re-replication in SW480 colon cancer cells | AID 624297 | 340,000 compounds, 1.8% hits | SW480 DNA re-replication, Hoechst DNA content imaging, 48 h | Potency, µM (doses to about 46.1 µM), without a hit: top-dose re-replication activation, usual class: activators; note: % of control where 0% means no effect; nearly all actives have a fitted effect of over 55% in size
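Compounds, transferred as 23 nL by pin tool, were incubated with cells for 48 hr; DNA content per nucleus was then quantified by Hoechst staining and fluorescence plate imaging.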
TSG101-PTAP inh = blocks PTAP/TSG101 interaction to inhibit HIV-1 budding. Q99816. Fluorescence polarization, FITC-PTAP peptide / Tsg101 binding. Potency, µM (doses to about 115 µM), for inactives: top-dose activity change, negative = inhibition, most hits filed as inhibitors. 340,000 tested, under 10 active. AID 493005; active = well fitted inhibition curve with a large enough effect in the main read-out, with a control signal flat, not every such curve was filed as active; inconclusive = small, poorly fitted or top-dose-only effect, or effect the other way, or a change in a side signal; inactive = no such curve, though single readings can be large or run the other way; note: % of control where 0% means no effect
Target sequence (Q99816 whole entry, looked up): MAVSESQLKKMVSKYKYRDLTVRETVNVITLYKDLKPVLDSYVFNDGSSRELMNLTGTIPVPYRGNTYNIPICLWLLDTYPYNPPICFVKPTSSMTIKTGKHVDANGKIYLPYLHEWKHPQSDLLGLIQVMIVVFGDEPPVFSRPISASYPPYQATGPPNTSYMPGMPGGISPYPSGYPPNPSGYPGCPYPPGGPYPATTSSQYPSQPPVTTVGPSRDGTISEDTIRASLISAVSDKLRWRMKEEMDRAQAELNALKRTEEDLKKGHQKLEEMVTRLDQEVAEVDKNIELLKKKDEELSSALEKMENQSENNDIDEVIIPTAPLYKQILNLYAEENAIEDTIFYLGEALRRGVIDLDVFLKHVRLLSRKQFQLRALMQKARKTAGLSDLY
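Tsg101 binding domain (10 uM final) was mixed with compound and a FITC-labeled PTAP peptide (50 nM final) in HEPES pH 7.5 buffer with NaCl, Tween 20, EDTA and TCEP; fluorescence polarization was read after 20 min at r.t.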
* hit, by the source's call; i = inactive; ? = inconclusive; · = no result given; ! = a repeat was not active; [ ] = another dose, or the depositor's remark. Rows were chosen to be rich in hits. Some 6.6% of all compounds tested hit in one or more screens of this group. Unless noted, calls come from the whole dose curve; as a rule, active = well fitted curve in the direction sought with a large enough effect; inconclusive = small, poorly fitted or top-dose-only effect, or another doubt; inactive = no such curve, though single readings can be large; an effect the other way counts as inactive or inconclusive. Potency is the fitted concentration of half-maximal effect.

SMILES	KB-V1 MDR tox	RGS4 inh	MCF10A rerep	KB-3-1 cytotox	SW480 rerep	TSG101-PTAP inh
COC(=O)c1cc(-c2ccc(Br)cc2)on1	i	-29%	1%	i	-2%	-2%
O=C(Nc1ccc(F)c(F)c1)c1cc(S(=O)(=O)N2CCN(c3ccccn3)CC2)ccc1F	10µM*	5%	4%	i	-1%	-4%
CC1=C(C(=O)Nc2ccccc2)C(c2ccncc2)n2nc(SCc3ccccc3Cl)nc2N1 (configuration not stated)	i	12%	·	i	·	·
O=C(CCS(=O)(=O)c1ccccc1)Nc1ccc(N2CCN(Cc3ccccc3)CC2)cc1	?	-11%	?	i	3%	-6%
CNc1ccccc1C(C)(C)c1cc(-c2ccc(F)cc2)no1	?	0%	-5%	8.2µM*	·	-6%
CC(=O)n1cc(N(C(=O)CCl)c2ccccc2)c2ccccc21	?	-33%	16µM*	?	1.6µM*	-4%
CCc1nn(CC(=O)N2CCCCC2)c(=O)c2cc3sccc3n12	·	12%	·	·	·	·
COc1cccc(CNc2ccc([N+](=O)[O-])cc2C)c1	15µM*	-17%	1%	i	?	-2%
CNc1ccccc(C(=O)/C=C/c2ccccc2OC)c1=O	15µM*	?	?	?	?	1%
O=C(Nc1cccc(Cl)c1)N1CCSc2cc(Cl)ccc21	18µM*	9%	3%	i	1%	-5%
c1nc(NCCCN2CCOCC2)c2cc(-c3ccc4c(c3)OCO4)ccc2n1	i	·	·	i	·	·
CCC(C(=O)Nc1ccc(C(=O)OC)cc1)n1nc(-c2ccc(C)cc2)c2c(c1=O)CCCC2 (configuration not stated)	?	-19%	·	i	·	·
CC1(C)O[C@H]2[C@@H](O1)[C@@H](C(=O)Nc1ccccc1C(F)(F)F)O[C@@H]1OC(C)(C)O[C@@H]12	?	-13%	·	i	·	·
COc1ccc(NC(=O)COC(=O)CNS(=O)(=O)c2ccccc2)cc1OC	i	-2%	-37%	i	5%	-2%
CN(Cc1ccccc1)C(=O)c1oc(=O)c2ccccc2c1-c1ccccc1	8.2µM*	-15%	?	i	?	-1%
CCc1ccc(OCc2ccccc2C(=O)Nc2ccc3nc(C)cc(N)c3c2)cc1	?	·	·	16µM*	·	·
COc1ccc2c(c1)c(C(=O)CN1CCN(C(=O)c3ccco3)CC1)c(C)n2C	23µM*	-14%	?	i	-6%	-5%
CCCCNC(=O)O[C@@H]1C[C@@H]2CCN3C(=O)CCC[C@H]([C@H]1CC)[C@H]23	21µM*!	?	10%	i	-12%	-2%
Cc1ccc(NC(=O)[C@H](Cc2c[nH]c3ccccc23)NC(=O)[C@@H]2Cc3ccccc3CN2)c(C)c1	?	2%	?	1.8µM*	7%	-3%
CCc1ccccc1NC(=O)CN(C)C(=O)Cn1ncc(Cl)c(Cl)c1=O	?	1%	5.8µM*	?	6.5µM*	-1%
COc1ccc([C@H]2CC(=O)C=C(c3cc(OC)ccc3OC)C2)cc1	23µM*	-1%	?	16µM*	?	-5%
O=C(NNC(=S)NC1CCCCC1)c1sc2ccccc2c1Cl	18µM*	-32%	?	i	·	-1%
Cc1cc2ncn(CCOc3ccccc3)c2cc1C	23µM*	-28%	19%	i	-60%	0%
COc1cc(C(C(=O)NC2CCCCC2)N(C(=O)Cc2c[nH]c3ccccc23)c2ccccc2C)cc(OC)c1OC (configuration not stated)	i	-44%	17%	i	1%	-3%
CCCn1c(SCc2nc(-c3ccccc3C)no2)nnc1-c1ccc(Cl)cc1	i	-10%	·	i	·	·
SMILES	KB-V1 MDR tox	RGS4 inh	MCF10A rerep	KB-3-1 cytotox	SW480 rerep	TSG101-PTAP inh
CCCCOc1ccc(OCCSc2nc3ccccc3n2CC(=O)O)cc1	i	5%	4%	i	4%	-8%
Cc1nn(-c2ccccc2)c(C)c1/C=N/NC(=O)c1cc(C(C)(C)C)[nH]n1	?	13%	8%	i	-4%	0%
COc1cc2c(cc1OC)C(c1cccc(C)c1)CC(=O)N2 (configuration not stated)	i	-5%	-6%	i	4.1µM*	-1%
Cn1cccc1-c1cc2n(n1)CCC(=O)N2CCCC(=O)NCc1cccc(Cl)c1	i	-33%	·	i	·	·
Cc1cc2nc(-c3ccc(SCC(=O)Nc4ccc(S(=O)(=O)NC5CC5)cc4)nc3)[nH]c2cc1C	i	-53%	21µM*	i	?	9%
Cc1ccc(NC(=O)N(Cc2c[nH]c3ccccc23)C2CCCCCC2)cc1C	?	12%	·	i	·	·
CN(C)c1ccc(N=Nc2ccccc2C(=O)OCC(=O)NC2CCCC2)cc1	?	-44%	?	i	3%	5%
Nc1c(NC2CCCCC2)c2ccccc2oc1=O	16µM*	3%	2%	i	2%	-5%
CC(=O)N1CCC2(CC1)CC(=O)c1cc(OCC(=O)N3CCCC3)ccc1O2	i	18%	-5%	i	2%	2%
CN(C)c1nc(N)nc(-c2cccnc2)n1	i	2%	3%	i	-5%	-5%
O=C(/C=C/c1ccccc1Cl)Nc1cccc([S+](=O)([O-])Nc2ccccc2F)c1	i	·	·	?	·	·
CCc1ccc(NCc2cc3ccc(OC)cc3n(CC(=O)Nc3ccc(F)cc3F)c2=O)cc1	?	-17%	·	?	·	·
O=C(O)CCc1ccc(-c2ccc(Br)cc2)o1	i	?	?	i	5.8µM*	-10%
CCOC(=O)c1oc2ccccc2c1NC(=O)COc1cccc(OC)c1	i	-4%	-12%	i	1%	-6%
COc1ccc(-c2ccc3c(N)c(C(=O)Nc4ccc(C(F)(F)F)cc4)sc3n2)cc1OC	·	-50%	·	·	·	·
Cc1ccccc1CSCCNC(=O)CSCc1ccc([N+](=O)[O-])cc1	16µM*	?	-2%	i	-13%	-7%
CC(OC(=O)c1cc2sccc2n1C)C(=O)NCc1ccc(F)cc1 (configuration not stated)	?	3%[11.4 µM]	11%	i	-2%	-8%
CCc1ccccc1-n1c2c(cc(-c3nc(-c4ccc(Cl)cc4)cs3)c1=O)C(=O)CC(C)(C)C2	i	12%	·	i	·	·
